Assay results published in PMC11006913.
Numbering of substitutions follows the chain as printed.

How the values were obtained:
Test in all cases: PBM; 200 nM protein, PBS
Settings in all cases: dsDNA, one strand shown
SIX6 [1] = target: T1, SIX6 (Homo sapiens, UniProt O95475 114-200, T165G)
T1 sequence: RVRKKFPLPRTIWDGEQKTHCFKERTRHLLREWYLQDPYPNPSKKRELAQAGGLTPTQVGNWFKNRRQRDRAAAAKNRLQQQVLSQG

SIX6 [2] = target: T2, SIX6 (Homo sapiens, UniProt O95475 114-200, T165A)
T2 sequence: T1 sequence with G52A

HESX1 = HESX1 (Homo sapiens, UniProt Q9UBX0 95-180)
Sequence of HESX1 (Q9UBX0 95-180): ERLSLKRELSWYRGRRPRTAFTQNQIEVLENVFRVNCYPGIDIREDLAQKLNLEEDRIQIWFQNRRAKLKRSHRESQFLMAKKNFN

HOXA2 [3] = target: HOXA2 (Homo sapiens, UniProt O43364 129-215, R185T)
Sequence of HOXA2 (Homo sapiens, UniProt O43364 129-215, R185T) (O43364 129-215 R185T): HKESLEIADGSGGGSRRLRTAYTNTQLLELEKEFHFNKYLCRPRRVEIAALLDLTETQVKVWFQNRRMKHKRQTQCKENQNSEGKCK

ALX1 [4] = target: ALX1 (Homo sapiens, UniProt Q15699 118-204, L144V)
Sequence of ALX1 (Homo sapiens, UniProt Q15699 118-204, L144V) (Q15699 118-204 L144V): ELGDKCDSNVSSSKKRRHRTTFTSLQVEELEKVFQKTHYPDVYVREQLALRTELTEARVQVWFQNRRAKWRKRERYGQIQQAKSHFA

ALX3 [5] = target: ALX3 (Homo sapiens, UniProt O95076 139-225, N203Q)
Sequence of ALX3 (Homo sapiens, UniProt O95076 139-225, N203Q) (O95076 139-225 N203Q): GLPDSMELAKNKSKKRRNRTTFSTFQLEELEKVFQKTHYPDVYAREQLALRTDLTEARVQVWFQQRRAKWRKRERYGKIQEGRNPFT

NKX2-6 [6] = target: T3, NKX2-6 (Homo sapiens, UniProt A6NCS4 118-204)
T3 sequence: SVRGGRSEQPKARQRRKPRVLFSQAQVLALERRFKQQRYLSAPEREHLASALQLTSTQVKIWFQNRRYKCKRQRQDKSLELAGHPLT

HOXA2 [7] = target: HOXA2 (Homo sapiens, UniProt O43364 129-215, R185K)
Sequence of HOXA2 (Homo sapiens, UniProt O43364 129-215, R185K) (O43364 129-215 R185K): as the sequence (O43364 129-215 R185T) above, with T57K counted along it

ALX1 [8] = target: ALX1 (Homo sapiens, UniProt Q15699 118-204, L144R)
Sequence of ALX1 (Homo sapiens, UniProt Q15699 118-204, L144R) (Q15699 118-204 L144R): as the sequence (Q15699 118-204 L144V) above, with V27R counted along it

ALX3 [9] = target: ALX3 (Homo sapiens, UniProt O95076 139-225)
Sequence of ALX3 (Homo sapiens, UniProt O95076 139-225) (O95076 139-225): as the sequence (O95076 139-225 N203Q) above, with Q65N counted along it

ALX3 [10] = target: ALX3 (Homo sapiens, UniProt O95076 139-225, L168Q)
Sequence of ALX3 (Homo sapiens, UniProt O95076 139-225, L168Q) (O95076 139-225 L168Q): as the sequence (O95076 139-225 N203Q) above, with L30Q, Q65N counted along it

NKX2-6 [11] = target: T4, NKX2-6 (Homo sapiens, UniProt A6NCS4 118-204, F151L)
T4 sequence: T3 sequence with F34L

ALX3 [12] = target: ALX3 (Homo sapiens, UniProt O95076 139-225, L168V)
Sequence of ALX3 (Homo sapiens, UniProt O95076 139-225, L168V) (O95076 139-225 L168V): as the sequence (O95076 139-225 N203Q) above, with L30V, Q65N counted along it

HOXA2 [13] = target: HOXA2 (Homo sapiens, UniProt O43364 129-215, Y150S)
Sequence of HOXA2 (Homo sapiens, UniProt O43364 129-215, Y150S) (O43364 129-215 Y150S): as the sequence (O43364 129-215 R185T) above, with Y22S, T57R counted along it

ALX1 [14] = target: ALX1 (Homo sapiens, UniProt Q15699 118-204)
Sequence of ALX1 (Homo sapiens, UniProt Q15699 118-204) (Q15699 118-204): as the sequence (Q15699 118-204 L144V) above, with V27L counted along it

ALX3 [15] = target: ALX3 (Homo sapiens, UniProt O95076 139-225, N203S)
Sequence of ALX3 (Homo sapiens, UniProt O95076 139-225, N203S) (O95076 139-225 N203S): as the sequence (O95076 139-225 N203Q) above, with Q65S counted along it

HOXA2 [16] = target: HOXA2 (Homo sapiens, UniProt O43364 129-215)
Sequence of HOXA2 (Homo sapiens, UniProt O43364 129-215) (O43364 129-215): as the sequence (O43364 129-215 R185T) above, with T57R counted along it

NKX2-6 [17] = target: T5, NKX2-6 (Homo sapiens, UniProt A6NCS4 118-204, R150C)
T5 sequence: T3 sequence with R33C

PROP1 [18] = target: PROP1 (Homo sapiens, UniProt O75360 56-141)
Sequence of PROP1 (Homo sapiens, UniProt O75360 56-141) (O75360 56-141): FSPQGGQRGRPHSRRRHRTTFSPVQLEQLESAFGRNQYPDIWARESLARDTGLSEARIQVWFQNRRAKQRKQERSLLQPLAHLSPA

PROP1 [19] = target: PROP1 (Homo sapiens, UniProt O75360 56-141, R99H)
Sequence of PROP1 (Homo sapiens, UniProt O75360 56-141, R99H) (O75360 56-141 R99H): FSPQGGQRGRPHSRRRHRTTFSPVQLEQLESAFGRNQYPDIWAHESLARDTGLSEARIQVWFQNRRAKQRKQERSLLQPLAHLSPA

PROP1 [20] = target: PROP1 (Homo sapiens, UniProt O75360 56-141, F88S)
Sequence of PROP1 (Homo sapiens, UniProt O75360 56-141, F88S) (O75360 56-141 F88S): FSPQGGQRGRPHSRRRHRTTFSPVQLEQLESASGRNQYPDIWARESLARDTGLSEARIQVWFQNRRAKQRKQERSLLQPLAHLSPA

PITX2 = PITX2 (Homo sapiens, UniProt Q99697 72-157)
NKX3-2 [21] = target: NKX3-2 (Homo sapiens, UniProt P78367 192-278, P234S)
Sequence of NKX3-2 (Homo sapiens, UniProt P78367 192-278, P234S) (P78367 192-278 P234S): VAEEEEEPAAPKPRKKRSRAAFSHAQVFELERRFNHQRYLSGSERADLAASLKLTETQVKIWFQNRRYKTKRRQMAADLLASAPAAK

NKX3-2 [22] = target: NKX3-2 (Homo sapiens, UniProt P78367 192-278)
Sequence of NKX3-2 (Homo sapiens, UniProt P78367 192-278) (P78367 192-278): as the sequence (P78367 192-278 P234S) above, with S43P counted along it

CRX = CRX (Homo sapiens, UniProt O43186 26-111, R41L)
Sequence of CRX (O43186 26-111 R41L): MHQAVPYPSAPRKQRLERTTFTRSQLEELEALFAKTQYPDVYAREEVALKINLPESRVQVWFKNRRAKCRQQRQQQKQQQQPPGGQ

HOXA4 [23] = target: HOXA4 (Homo sapiens, UniProt Q00056 201-287, W262F)
Sequence of HOXA4 (Homo sapiens, UniProt Q00056 201-287, W262F) (Q00056 201-287 W262F): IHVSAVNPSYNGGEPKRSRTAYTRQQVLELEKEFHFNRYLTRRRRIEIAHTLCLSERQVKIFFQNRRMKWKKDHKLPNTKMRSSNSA

HOXB9 [24] = target: HOXB9 (Homo sapiens, UniProt P17482 171-250)
Sequence of HOXB9 (Homo sapiens, UniProt P17482 171-250) (P17482 171-250): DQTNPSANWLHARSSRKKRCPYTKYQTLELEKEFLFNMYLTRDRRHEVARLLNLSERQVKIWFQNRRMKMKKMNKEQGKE

HOXB9 [25] = target: HOXB9 (Homo sapiens, UniProt P17482 171-250, R186Q)
Sequence of HOXB9 (Homo sapiens, UniProt P17482 171-250, R186Q) (P17482 171-250 R186Q): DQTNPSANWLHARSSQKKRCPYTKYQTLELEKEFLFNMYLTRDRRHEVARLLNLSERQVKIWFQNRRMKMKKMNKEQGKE

MSX2 [26] = target: MSX2 (Homo sapiens, UniProt P35548 130-214)
Sequence of MSX2 (Homo sapiens, UniProt P35548 130-214) (P35548 130-214): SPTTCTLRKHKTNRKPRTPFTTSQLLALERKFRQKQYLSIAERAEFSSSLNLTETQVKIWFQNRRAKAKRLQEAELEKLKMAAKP

MSX2 [27] = target: MSX2 (Homo sapiens, UniProt P35548 130-214, F161Y)
Sequence of MSX2 (Homo sapiens, UniProt P35548 130-214, F161Y) (P35548 130-214 F161Y): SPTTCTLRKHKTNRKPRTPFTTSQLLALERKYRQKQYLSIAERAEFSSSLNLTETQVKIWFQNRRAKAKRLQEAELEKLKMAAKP

HOXD13 [28] = target: HOXD13 (Homo sapiens, UniProt P35453 263-343)
Sequence of HOXD13 (Homo sapiens, UniProt P35453 263-343) (P35453 263-343): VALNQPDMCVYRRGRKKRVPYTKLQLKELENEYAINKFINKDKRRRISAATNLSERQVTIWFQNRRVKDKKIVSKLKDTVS

HOXD13 [29] = target: HOXD13 (Homo sapiens, UniProt P35453 263-343, T313A)
Sequence of HOXD13 (Homo sapiens, UniProt P35453 263-343, T313A) (P35453 263-343 T313A): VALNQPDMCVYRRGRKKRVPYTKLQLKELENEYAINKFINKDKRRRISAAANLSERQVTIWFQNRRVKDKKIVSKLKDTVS

HOXA4 [30] = target: HOXA4 (Homo sapiens, UniProt Q00056 201-287, R217L)
Sequence of HOXA4 (Homo sapiens, UniProt Q00056 201-287, R217L) (Q00056 201-287 R217L): as the sequence (Q00056 201-287 W262F) above, with R17L, F62W counted along it

HOXA4 [31] = target: HOXA4 (Homo sapiens, UniProt Q00056 201-287)
Sequence of HOXA4 (Homo sapiens, UniProt Q00056 201-287) (Q00056 201-287): as the sequence (Q00056 201-287 W262F) above, with F62W counted along it

## ACGACACC
SIX6 [1]
  binding signal: 10.6 upbm affinity estimate (log intensity, higher = more binding, comparable within an allelic series)
SIX6 [2]
  binding signal: 10.6 upbm affinity estimate (log intensity, higher = more binding, comparable within an allelic series)

## GAATTCTA
HESX1
  binding signal: 6.97 upbm affinity estimate (log intensity, higher = more binding, comparable within an allelic series)

## CCGGTTCC
HOXA2 [3]
  binding signal: 6.98 upbm affinity estimate (log intensity, higher = more binding, comparable within an allelic series)
ALX1 [4]
  binding signal: 6.06 upbm affinity estimate (log intensity, higher = more binding, comparable within an allelic series)
ALX3 [5]
  binding signal: 7.77 upbm affinity estimate (log intensity, higher = more binding, comparable within an allelic series)
NKX2-6 [6]
  binding signal: 9.05 upbm affinity estimate (log intensity, higher = more binding, comparable within an allelic series)
HOXA2 [7]
  binding signal: 10.1 upbm affinity estimate (log intensity, higher = more binding, comparable within an allelic series)
ALX1 [8]
  binding signal: 6.02 upbm affinity estimate (log intensity, higher = more binding, comparable within an allelic series)
ALX3 [9]
  binding signal: 7.63 upbm affinity estimate (log intensity, higher = more binding, comparable within an allelic series)
ALX3 [10]
  binding signal: 7.69 upbm affinity estimate (log intensity, higher = more binding, comparable within an allelic series)
NKX2-6 [11]
  binding signal: 9.2 upbm affinity estimate (log intensity, higher = more binding, comparable within an allelic series)
ALX3 [12]
  binding signal: 7.7 upbm affinity estimate (log intensity, higher = more binding, comparable within an allelic series)
HOXA2 [13]
  binding signal: 10.4 upbm affinity estimate (log intensity, higher = more binding, comparable within an allelic series)
ALX1 [14]
  binding signal: 6 upbm affinity estimate (log intensity, higher = more binding, comparable within an allelic series)
ALX3 [15]
  binding signal: 7.77 upbm affinity estimate (log intensity, higher = more binding, comparable within an allelic series)
HOXA2 [16]
  binding signal: 6.81 upbm affinity estimate (log intensity, higher = more binding, comparable within an allelic series)

## CATGACAC
SIX6 [1]
  binding signal: 10.7 upbm affinity estimate (log intensity, higher = more binding, comparable within an allelic series)

## AGACACCA
SIX6 [1]
  binding signal: 10.5 upbm affinity estimate (log intensity, higher = more binding, comparable within an allelic series)

## GACACCCA
SIX6 [1]
  binding signal: 10.5 upbm affinity estimate (log intensity, higher = more binding, comparable within an allelic series)

## AAGACACC
SIX6 [1]
  binding signal: 10.6 upbm affinity estimate (log intensity, higher = more binding, comparable within an allelic series)

## CCCCCACG
HOXA2 [3]
  binding signal: 6.91 upbm affinity estimate (log intensity, higher = more binding, comparable within an allelic series)
NKX2-6 [17]
  binding signal: 9.26 upbm affinity estimate (log intensity, higher = more binding, comparable within an allelic series)
HOXA2 [7]
  binding signal: 9.95 upbm affinity estimate (log intensity, higher = more binding, comparable within an allelic series)
PROP1 [18]
  binding signal: 6.48 upbm affinity estimate (log intensity, higher = more binding, comparable within an allelic series)
PROP1 [19]
  binding signal: 6.59 upbm affinity estimate (log intensity, higher = more binding, comparable within an allelic series)
PROP1 [20]
  binding signal: 6.32 upbm affinity estimate (log intensity, higher = more binding, comparable within an allelic series)
HOXA2 [13]
  binding signal: 10.4 upbm affinity estimate (log intensity, higher = more binding, comparable within an allelic series)
HOXA2 [16]
  binding signal: 6.93 upbm affinity estimate (log intensity, higher = more binding, comparable within an allelic series)

## AGACACCC
SIX6 [1]
  binding signal: 10.5 upbm affinity estimate (log intensity, higher = more binding, comparable within an allelic series)

## CGTATTAC
HOXA2 [3]
  binding signal: 9.06 upbm affinity estimate (log intensity, higher = more binding, comparable within an allelic series)
ALX3 [5]
  binding signal: 8.19 upbm affinity estimate (log intensity, higher = more binding, comparable within an allelic series)
ALX3 [9]
  binding signal: 9.9 upbm affinity estimate (log intensity, higher = more binding, comparable within an allelic series)
ALX3 [15]
  binding signal: 8.23 upbm affinity estimate (log intensity, higher = more binding, comparable within an allelic series)
HOXA2 [16]
  binding signal: 9.08 upbm affinity estimate (log intensity, higher = more binding, comparable within an allelic series)

## ACACCACC
SIX6 [1]
  binding signal: 10.3 upbm affinity estimate (log intensity, higher = more binding, comparable within an allelic series)

## ATTACACC
SIX6 [1]
  binding signal: 10.7 upbm affinity estimate (log intensity, higher = more binding, comparable within an allelic series)
SIX6 [2]
  binding signal: 10.7 upbm affinity estimate (log intensity, higher = more binding, comparable within an allelic series)
PITX2
  binding signal: 9.68 upbm affinity estimate (log intensity, higher = more binding, comparable within an allelic series)

## CTGATTAA
ALX1 [8]
  binding signal: 11.1 upbm affinity estimate (log intensity, higher = more binding, comparable within an allelic series)

## AACCGGGC
NKX3-2 [21]
  binding signal: 10.4 upbm affinity estimate (log intensity, higher = more binding, comparable within an allelic series)
NKX3-2 [22]
  binding signal: 10.4 upbm affinity estimate (log intensity, higher = more binding, comparable within an allelic series)

## ACTAATGC
CRX
  binding signal: 10.1 upbm affinity estimate (log intensity, higher = more binding, comparable within an allelic series)

## CGTCATTA
HOXA4 [23]
  binding signal: 11.4 upbm affinity estimate (log intensity, higher = more binding, comparable within an allelic series)

## CTATTCAA
HOXA2 [3]
  binding signal: 9.27 upbm affinity estimate (log intensity, higher = more binding, comparable within an allelic series)
HOXA2 [13]
  binding signal: 10.8 upbm affinity estimate (log intensity, higher = more binding, comparable within an allelic series)
HOXA2 [16]
  binding signal: 9.17 upbm affinity estimate (log intensity, higher = more binding, comparable within an allelic series)

## CTACTATA
HOXB9 [24]
  binding signal: 10.2 upbm affinity estimate (log intensity, higher = more binding, comparable within an allelic series)
HOXB9 [25]
  binding signal: 10 upbm affinity estimate (log intensity, higher = more binding, comparable within an allelic series)

## AAAAATTG
HOXA2 [3]
  binding signal: 8.96 upbm affinity estimate (log intensity, higher = more binding, comparable within an allelic series)
HOXA2 [16]
  binding signal: 8.94 upbm affinity estimate (log intensity, higher = more binding, comparable within an allelic series)

## CATTTTAC
HOXA2 [3]
  binding signal: 8.88 upbm affinity estimate (log intensity, higher = more binding, comparable within an allelic series)
HOXA2 [16]
  binding signal: 8.85 upbm affinity estimate (log intensity, higher = more binding, comparable within an allelic series)

## CACACTAA
HOXB9 [24]
  binding signal: 9.92 upbm affinity estimate (log intensity, higher = more binding, comparable within an allelic series)
MSX2 [26]
  binding signal: 10.8 upbm affinity estimate (log intensity, higher = more binding, comparable within an allelic series)
HOXB9 [25]
  binding signal: 9.82 upbm affinity estimate (log intensity, higher = more binding, comparable within an allelic series)
MSX2 [27]
  binding signal: 10.7 upbm affinity estimate (log intensity, higher = more binding, comparable within an allelic series)

## TAATAGTA
HOXB9 [24]
  binding signal: 10.9 upbm affinity estimate (log intensity, higher = more binding, comparable within an allelic series)
MSX2 [26]
  binding signal: 11.7 upbm affinity estimate (log intensity, higher = more binding, comparable within an allelic series)
HOXB9 [25]
  binding signal: 10.8 upbm affinity estimate (log intensity, higher = more binding, comparable within an allelic series)
MSX2 [27]
  binding signal: 11.5 upbm affinity estimate (log intensity, higher = more binding, comparable within an allelic series)

## AGATGACC
HOXA2 [3]
  binding signal: 9.18 upbm affinity estimate (log intensity, higher = more binding, comparable within an allelic series)
HOXA2 [13]
  binding signal: 10.5 upbm affinity estimate (log intensity, higher = more binding, comparable within an allelic series)
HOXA2 [16]
  binding signal: 9.29 upbm affinity estimate (log intensity, higher = more binding, comparable within an allelic series)

## CCTATCAG
HOXA2 [3]
  binding signal: 8.81 upbm affinity estimate (log intensity, higher = more binding, comparable within an allelic series)
HOXA2 [16]
  binding signal: 8.67 upbm affinity estimate (log intensity, higher = more binding, comparable within an allelic series)

## GACCATCA
HOXA2 [3]
  binding signal: 8.84 upbm affinity estimate (log intensity, higher = more binding, comparable within an allelic series)
HOXA2 [13]
  binding signal: 10.6 upbm affinity estimate (log intensity, higher = more binding, comparable within an allelic series)
HOXA2 [16]
  binding signal: 9.24 upbm affinity estimate (log intensity, higher = more binding, comparable within an allelic series)

## ATCATCTG
HOXA2 [3]
  binding signal: 9.25 upbm affinity estimate (log intensity, higher = more binding, comparable within an allelic series)
HOXA2 [13]
  binding signal: 10.7 upbm affinity estimate (log intensity, higher = more binding, comparable within an allelic series)
HOXA2 [16]
  binding signal: 9.72 upbm affinity estimate (log intensity, higher = more binding, comparable within an allelic series)

## TGTGTAAA
HOXB9 [24]
  binding signal: 9.82 upbm affinity estimate (log intensity, higher = more binding, comparable within an allelic series)
HOXD13 [28]
  binding signal: 11.1 upbm affinity estimate (log intensity, higher = more binding, comparable within an allelic series)
HOXD13 [29]
  binding signal: 11 upbm affinity estimate (log intensity, higher = more binding, comparable within an allelic series)

## TAAACATA
HOXA2 [3]
  binding signal: 8.59 upbm affinity estimate (log intensity, higher = more binding, comparable within an allelic series)
HOXA2 [16]
  binding signal: 8.55 upbm affinity estimate (log intensity, higher = more binding, comparable within an allelic series)

## ACATTAGC
HOXA4 [30]
  binding signal: 10.8 upbm affinity estimate (log intensity, higher = more binding, comparable within an allelic series)

## ATAGAAAT
HOXA2 [3]
  binding signal: 9.28 upbm affinity estimate (log intensity, higher = more binding, comparable within an allelic series)
HOXA2 [16]
  binding signal: 9.2 upbm affinity estimate (log intensity, higher = more binding, comparable within an allelic series)

## AAAAATAT
HOXA4 [30]
  binding signal: 10.8 upbm affinity estimate (log intensity, higher = more binding, comparable within an allelic series)
HOXA4 [31]
  binding signal: 11.1 upbm affinity estimate (log intensity, higher = more binding, comparable within an allelic series)

## ATATCTTC
HOXB9 [24]
  binding signal: 10 upbm affinity estimate (log intensity, higher = more binding, comparable within an allelic series)
HOXB9 [25]
  binding signal: 9.91 upbm affinity estimate (log intensity, higher = more binding, comparable within an allelic series)

## AACAAATA
HOXB9 [24]
  binding signal: 10.1 upbm affinity estimate (log intensity, higher = more binding, comparable within an allelic series)
HOXB9 [25]
  binding signal: 9.97 upbm affinity estimate (log intensity, higher = more binding, comparable within an allelic series)
